Assay results published in PubChem BioAssay (EPA / NIEHS).
Active and inactive are the calls of the source. The calls were made as follows: active = hit-call score of the fitted dose curve at least 0.9, where 1 is the maximum; inactive = score below 0.9.

read-out: CD40, CD40 (gene 958); test: BSK_SAg_CD40: BioMAP Diversity Plus: SAg Assay for CD40 Biomarker Activity (AID 2283088); conditions: primary human HUVEC with PBMC; actives raise or lower the signal
Procedure: BSK_SAg is a cell-based, multiplexed-readout assay that uses umbilical vein endothelium and peripheral blood mononuclear cells, a human vascular primary cell co-culture, with measurements taken at 24 hours after chemical dosing in a 96-well plate.BSK_SAg_CD40 is one of 10 assay component(s) measured or calculated from the BSK_SAg assay. It is designed to make measurements of enzyme-linked immunosorbent assay, a form of binding reporter, as detected with fluorescence intensity signals by Enzyme-linked immunosorbent assay technology.Data from the assay component BSK_SAg_CD40 was analyzed into 1 assay endpoint. This assay endpoint, BSK_SAg_CD40, was analyzed with bidirectional fitting relative to DMSO as the negative control and baseline of activity. Using a type of binding reporter, gain or loss-of-signal activity can be used to understand changes in the signaling as they relate to the gene CD40. Furthermore, this assay endpoint can be referred to as a primary readout, because this assay has produced multiple assay endpoints where this one serves a signaling function. To generalize the intended target to other relatable targets, this assay endpoint is annotated to the cytokine intended target family, where the subfamily is inflammatory factor.
The levels of cell surface (or secreted, indicated by the prefix "s") biomarker endpoints were measured by ELISA. Overt cytotoxicity to cells in confluent adherent cultures (all systems other than the BT system) was assessed by measuring total protein levels using sulforhodamine B (SRB) staining in parallel cultures at the time of biomarker measurements, indicated as SRB endpoints. For proliferation assays for adherent cell types, individual cell types are cultured at sub-confluence and relative cell numbers quantified by SRB staining at time points optimized for each system (48 h: 3C and CASM3C systems; 72 h: BT and HDF3CGF systems; 96 h: SAg system). SRB was performed by staining cells with 0.1% SRB after fixation with 10% TCA and reading wells at 560 nm.Viability and proliferation of PBMC (T cells) was quantified by Alamar Blue reduction for the SAg and BT systems. For PBMC viability (referred to as PBMC Cytotoxicity within the assay endpoint names), cells were plated (75,000/well in a 96-well plate) and then chemical samples added for 1 h before addition of activators, SEB and TSST-1 (20 ng/mL final concentration each). Cells were incubated for 90 h. Then, Alamar Blue (20 uL/well) (Invitrogen, Cat DAL1100) was added for 6 h, and the plates were read with a fluorescence microplate reader at 546/580 nm (excitation/emission). For PBMC proliferation, cells were plated and activated as above but incubated for only 16 h prior to addition of Alamar Blue. Plates were read after 6 h.

| SMILES | outcome | AC50 |
| --- | --- | --- |
| NC(=O)Cn1c(=O)cc(CCN2CCN(c3nccc4sccc34)CC2)c2ccc(F)cc21 | inactive |  |
| CCCCCCCCCCCCCCCCCC(=O)O |  | 25.8 µM (active) |
| Cc1ccc(N(C)C)cc1 | inactive |  |
| CN[C@H]1CC[C@@H](c2ccc(Cl)c(Cl)c2)c2ccc(S(N)(=O)=O)cc21 |  | 29.3 µM (active) |
| O=c1c(O)c(-c2ccc(O)c(O)c2)oc2cc(O)cc(O)c12 |  | 36 µM (active) |
| Cc1cccc([N+](=O)[O-])c1C | inactive |  |
| OC[C@@H](O)[C@@H](O)[C@H](O)[C@H](O)CO | inactive |  |
| CC(CO)OC(C)CO (stereo not given) (tested in a mixture with another compound) | inactive |  |
| O=C(OCCCCCOC(=O)c1ccccc1)c1ccccc1 | inactive |  |
| CC1(C)CC(N=C=O)CC(C)(CN=C=O)C1 (stereo not given) | inactive |  |
| CCCCCC(=O)O | inactive |  |
| O=C(O)CCCCC(=O)O | inactive |  |
| CCc1c(C(=O)NN2CCCCC2)nn(-c2ccc(Cl)cc2Cl)c1-c1ccc(Br)cc1 |  | 12.2 µM (active) |
| O=C(O)Cc1ccccc1Nc1c(Cl)cccc1Cl | inactive |  |
| CC(=O)OC/C=C(\C)CCC=C(C)C | inactive |  |
| CCOc1ccc2c(c1)C(C)=CC(C)(C)N2 | inactive |  |
| COc1cc(C=O)ccc1O | inactive |  |
| CCCCCCCCCCC | inactive |  |
| CC(=O)OCCOCCOCCOC(C)=O | inactive |  |
| CCOC(=O)C(C)(C)Oc1ccc(Cl)cc1 | inactive |  |

| SMILES | outcome | AC50 |
| --- | --- | --- |
| Nc1ccc(S(=O)(=O)c2ccc(N)cc2)cc1 | inactive |  |
| C[C@]12C=CC(=O)C=C1CC[C@@H]1[C@@H]2C(=O)C[C@@]2(C)[C@H]1CC[C@]2(O)C(=O)CO | inactive |  |
| COc1cc(-c2nc(NC(=O)c3cc4cc(C)cc(C)c4n3CC(=O)O)sc2CCC2CCCCC2)c(OC)cc1Cl |  | 3.21 µM (active) |
| C1CCC(SSC2CCCCC2)CC1 |  | 27 µM (active) |
| Cc1cc(NC(=O)C(=O)O)cc(C)c1Oc1ccc(O)c2c1CCC2 | inactive |  |
| Cc1cccc(C)c1O | inactive |  |
| Clc1cc(Cl)c(Cl)cc1Cl | inactive |  |
| CC(=O)Oc1ccccc1C(=O)O | inactive |  |
| Cc1c(C(=O)O)c(O)cc2c1C(=O)c1c(O)c([C@@H]3O[C@H](CO)[C@@H](O)[C@H](O)[C@H]3O)c(O)c(O)c1C2=O | inactive |  |
| CNCc1cc(F)ccc1Oc1ccc(Cl)c(Cl)c1 |  | 36.5 µM (active) |
| Cc1ccccc1Cl | inactive |  |
| Cc1nc(C)nc(N2C[C@@H](C)N(c3ccnc([C@@H](C)O)n3)[C@@H](C)C2)n1 | inactive |  |
| COCCOCCOC | inactive |  |
| Cc1nc(-c2ccc3c(c2)CCN(CCC2CCC(NC(=O)/C=C/c4ccc(F)cc4)CC2)CC3)no1 (stereo not given) |  | 6.43 µM (active) |
| CC(=O)C(C)=CC1C(C)=CCCC1(C)C (stereo not given) | inactive |  |
| COC(=O)c1ccc(O)cc1 | inactive |  |
| COc1ccc(C)cc1N | inactive |  |
| COc1ccc2c(c1)c(CC(=O)O)c(C)n2C(=O)c1ccc(Cl)cc1 | inactive |  |
| FC(F)(F)C(F)(F)C(F)(F)C(F)(F)C(F)(F)C(F)(F)CCI | inactive |  |
| CN1CCN(Cc2cc(-c3ccc4[nH]c(=O)oc4c3)co2)[C@@H](c2ccc(F)cc2)C1 |  | 26.8 µM (active) |
